Bioassay records: PubChem BioAssay, The Scripps Research Institute Molecular Screening Center
Only some compounds are listed: those with a hit (about 3.5% of all), similar ones and a draw of the others.
TEAD-YAP block = TEAD-YAP interaction inhibition, primary screen, TEAD-YAP interaction inhibitor project, luminescence, HEK-TIYL cells; TEAD-Gal4/YAP UAS-luciferase luminescence; inhibition, % at 9.12 µM; 640,000 compounds, 1.4% hits; in the data active = inhibition above about 32%;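 note: 0% = median of test compound wells and 100% = reference inhibitor wells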
MITF inh = MITF inhibitors, primary screen, biochemical, AlphaScreen, human; AlphaScreen MITF homodimerization, bead proximity signal; Microphthalmia-associated transcription factor (Homo sapiens), O75030; inhibition, % at 2.6 µM; AID 1259374, 2018; 650,000 compounds, 0.91% hits; in the data active = inhibition above about 50%;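 note: 0% = vehicle wells with protein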
FBW7 act = FBW7 E3 ligase activators, primary screen, biochemical, AlphaScreen, human | F-box/WD repeat-containing protein 7 (Homo sapiens), Q969H0 | AlphaScreen FBW7–phospho-cyclin E peptide binding, activator screen | normalized activity (activation), % at 26.1 µM | 650,000 compounds, 0.13% hits | AID 1259310, 2017; in the data active = normalized activity above about 1.9%;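 note: purified mutant Fbw7 with reduced substrate affinity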
GPR151 activ = activators of human GPR151, primary screen, cell-based, PathHunter beta-arrestin, luminescence; G-protein coupled receptor 151 (Homo sapiens), Q8TDV0; PathHunter beta-arrestin GPR151 cells; activation, % at 11.2 µM; 650,000 compounds, 1% hits; AID 1508602, 2020; in the data active = activation above about 4.9%;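 note: 0% = median of compound wells and 100% = cells with positive control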
The depositor's hits bear a star.

SMILES | TEAD-YAP block | MITF inh | FBW7 act | GPR151 activ
O=C(Nc1nc(-c2ccccc2)cs1)c1cc([N+](=O)[O-])ccc1Cl | 33* | 12 | 0 | -1
Cc1nc(N2CCCC2)c2cc(C)sc2n1 | -9 | -5 | 0 | 1
COc1cc(Nc2nc(-c3ccccc3)nc3nc[nH]c23)cc(OC)c1OC | 60* | 5 | 0 | 0
CC(=O)c1cccc(-c2nc(NCCN3CCOCC3)c3ncn(-c4ccccc4)c3n2)c1 | 66* | 14 | 0 | 1
c1ccc(-n2cnc3c(Nc4ccc(N5CCOCC5)cc4)nc(Nc4nccc5ccccc45)nc32)cc1 | 43* | 16 | 0 | 1
O=C(CSc1cccc[n+]1[O-])N1CCC(Cc2ccccc2)CC1 | -1 | -11 | 0 | 1
CCOC(=O)CNC(=O)c1ccc(C(C)C)cc1 | 48* | 4 | 0 | -2
Cc1ccc(S(=O)(=O)C2(C(=O)O)CC2)cc1C | 8 | 9 | 0 | 1
COc1cccc(CNC(=O)Nc2nc3ccc(-c4cn[nH]c4)cc3s2)c1 | 96* | 4 | 0 | 0
COc1ccc(OC)c(CN2CCC(O)CC2)c1 | -4 | 37 | 0 | -1
COc1cc(Cc2nc3cc(C)c(C)cc3[nH]c2=O)cc(OC)c1OC | 55* | 4 | 0 | -1
CCOC(=O)c1c(C)oc2ccc(OCc3cccc(F)c3)cc12 | 6 | 13 | 0 | -1
O=C(Cc1ccccc1)N1CCC(N2CCCC2)CC1 | 12 | 7 | 0 | -1
Cc1ccc2nc(-c3ccc(Br)c(N)c3)oc2c1 | 70* | 20 | 1 | -2
O=C(CSc1nc2[nH]ncc2c(=O)n1-c1ccccc1)Nc1ccc(Br)cc1 | 17 | -5 | 0 | 0
Nc1ccc2nc(SCC(=O)N3CCN(c4ccc(Cl)cc4)CC3)sc2c1 | 51* | 8 | 0 | 2
COc1cc2c(cc1OC)CN(Cc1cc(OC)c3c(c1)OCO3)CC2 | 2 | 24 | 0 | 0
COc1ccc(/C(C)=N/NC(=S)NCCc2ccccc2)c(O)c1 | 2 | 87* | 0 | -1
CCCCSc1nnc(CNC(=O)c2cccs2)n1-c1ccc([N+](=O)[O-])cc1 | 6 | 2 | 0 | 0
CCOC(=O)N1CCN(Cc2cc(Cl)c3cccnc3c2O)CC1 | 76* | 50 | -1 | 0
CC(=O)Oc1ccc(C(=O)Nc2cccc(C(=O)NC(C)(C)C)c2)cc1 | 12 | -1 | 0 | 2
CCN(CCO)C(=O)CCCN1C(=O)/C(=C/c2ccc(OC)c(OC)c2)SC1=S | -1 | 18 | 0 | 0
Cc1ccccc1OCC(=O)Nc1nccs1 | 50* | 3 | 0 | -10
COc1ccc(CC2(CO)CCN(Cc3sc(N(C)C)nc3Cl)CC2)cc1 | 4 | -11 | 0 | 1
CC(=O)c1cccc(N(CC(=O)N2CCC(C(N)=O)CC2)S(C)(=O)=O)c1 | -12 | 4 | 1 | 0
SMILES | TEAD-YAP block | MITF inh | FBW7 act | GPR151 activ
O=C(Oc1ccc(NS(=O)(=O)c2ccccc2)c2ccccc12)c1ccccc1 | 77* | -3 | 0 | 0
CCOc1ccc(C2C(C#N)=C(N)N(c3ccc(OC)cc3)C3=C2C(=O)CC(C)(C)C3)cc1 (centres undefined) | 47* | 8 | 0 | -1
CN(CC(=O)Nc1ccccc1C#N)S(=O)(=O)c1ccc(Br)cc1 | 3 | -14 | 0 | 0
Cc1csc(-c2cc(C(=O)N(C)CCc3ccccn3)cc(-n3cnnn3)c2)c1 | -8 | 6 | 0 | 2
CCc1ccc(C2C(C#N)=C(N)N(c3ccc(OC)cc3)C3=C2C(=O)CC(C)(C)C3)cc1 (centres undefined) | -14 | 2 | 0 | 2
CCC(=O)NC(c1ccccc1)c1ccc2cccnc2c1O (centres undefined) | 82* | 35 | -2 | 0
COc1cc(Nc2nc(N3CCN(c4ccccn4)CC3)nc3c2ncn3CCN2CCCC2=O)cc(OC)c1OC | 33* | 4 | 0 | 0
CC[n+]1c(/C=C/c2ccc(N(C)C)cc2)sc2ccccc21 | 54* | 19 | 0 | 0
CC(=O)Nc1ccc(Nc2nc(Nc3ccc4ncccc4c3)nc3c2ncn3-c2ccsc2)cc1 | 30 | 8 | 0 | 0
O=C(c1ccc(F)cc1)N1CCN(Cc2ccccc2Br)CC1 | 7 | 50 | 0 | 1
O=C(CN1CCN(CC(=O)Nc2ccc(F)cc2)CC1)Nc1ccc(F)cc1 | 12 | 6 | 0 | 0
COc1ccc(C2CC(=O)C3=C(C2)NC(C)=C(C(=O)OC(C)C)C3c2ccc(SC)cc2)cc1OC (centres undefined) | 14 | -1 | 0 | 0
O=c1oc2cc(O)ccc2cc1-c1nnc(Nc2ccccc2Cl)s1 | -15 | -4 | 0 | 1
CCC(C)NC(=O)c1cc2nc(-c3ccc(C)cc3)cc(C(F)(F)F)n2n1 (centres undefined) | -5 | 13 | 1 | -1
COc1cc(Sc2ccccc2[N+](=O)[O-])ccc1N | 46* | 1 | 0 | -1
O=C(Cc1ccccc1)Nc1ncc(Cc2ccccc2)s1 | -1 | 6 | 0 | -1
c1ccc2cc(CN3CCOCC3)ccc2c1 | -17 | -5 | 0 | 1
O=C(O)c1ccc2c(c1)NC(=O)c1ccccc1S2(=O)=O | -4 | -2 | 1.9* | -2
O=C(CSc1nc2ccccc2[nH]1)Nc1ccc2nc(SCC(=O)Nc3ccccc3)sc2c1 | 5 | 11 | 0 | 0
CCC1C(=O)NCCN1Cc1ccc2c(c1)CN(Cc1c(C)nc3sccn13)CCO2 (centres undefined) | 35* | -2 | 0 | 2
Cc1ccnc(NC(=S)NC(=O)c2cccc(Br)c2)c1 | 33* | -5 | 0 | 0
CC1(C)CC(=O)c2cc3c(N)c(C(=O)NC4CCCCC4)sc3nc2C1 | -2 | 22 | 2.4* | 0
COc1ccc(C(=O)NC(=S)N2CCN(Cc3ccccc3)CC2)cc1OC | -2 | 18 | 0 | -1
O=c1c2ccccc2nc(SCc2ccc(F)cc2Cl)n1CC1COc2ccccc2O1 (centres undefined) | -7 | 4 | 0 | 0
COc1ccc(CN(C(=O)c2cccs2)C2CCS(=O)(=O)C2)cc1 (centres undefined) | 0 | 14 | 0 | 0
CCc1cccc(C)c1NC(=O)COc1ccccc1 | -1 | 5 | 0 | 0
Cc1cc2ncn(S(=O)(=O)c3ccc(S(N)(=O)=O)cc3)c2cc1C | -2 | 19 | 0 | -1
CCc1cccc(C)c1NC(=O)CCCCCN1C(=O)c2ccccc2C1=O | 2 | 9 | 0 | -2
CCCCC(C(=O)OCC)(C(=O)OCC)c1cc(Nc2ccc(C)cc2)c2c3c(onc13)-c1ccccc1C2=O | -10 | 55* | 0 | -1
